In PubChem BioAssay AID1159580 (chemical genetic matrix, 2015):
The campaign covered roughly 5,500 compounds. About 2,000 (36%) were called active. About 18% were inconclusive and are not listed. Rule as the data show it: active = normalized growth mostly below about 0.91 (no sharp cut-off); inconclusive = no clear call, values can overlap the other calls; inactive = mostly above about 0.92. The list shows a part of the results.

Test: chemical genetic growth profiling, strain panel (AID 1159580);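 also: tested at 20 µM; growth read once vehicle control cultures reached saturation at 30 °C; 1 = growth at the plate median or of vehicle wells; lower values mean less growth of the strain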
Conditions: growth OD
[1] = S. cerevisiae deletion strains, locus YAL013W, strain DEP1, stronger effect = lower value
[2] = S. cerevisiae deletion strains, locus YBR229C, strain ROT2, stronger effect = lower value
[3] = S. cerevisiae deletion strains, locus YDL101C, strain DUN1, stronger effect = lower value
[4] = S. cerevisiae deletion strains, locus YDR150W, strain NUM1, stronger effect = lower value
[5] = S. cerevisiae deletion strains, locus YEL061C, strain CIN8, stronger effect = lower value
[6] = S. cerevisiae deletion strains, locus YGR078C, strain PAC10, stronger effect = lower value
[7] = S. cerevisiae deletion strains, locus YHR030C, strain SLT2, stronger effect = lower value
[8] = S. cerevisiae deletion strains, locus YHR087W, strain rtc3, stronger effect = lower value
[9] = S. cerevisiae deletion strains, locus YJL187C, strain SWE1, stronger effect = lower value
[10] = S. cerevisiae deletion strains, locus YJR043C, strain POL32, stronger effect = lower value
[11] = S. cerevisiae deletion strains, locus YJR075W, strain HOC1, stronger effect = lower value
[12] = S. cerevisiae deletion strains, locus YLR039C, strain RIC1, stronger effect = lower value
[13] = S. cerevisiae deletion strains, locus YLR058C, strain SHM2 (second series), stronger effect = lower value
[14] = S. cerevisiae deletion strains, locus YLR085C, strain ARP6, stronger effect = lower value
[15] = S. cerevisiae deletion strains, locus YLR262C, strain YPT6, stronger effect = lower value
[16] = S. cerevisiae deletion strains, locus YML094W, strain GIM5, stronger effect = lower value
[17] = S. cerevisiae deletion strains, locus YMR219W, strain ESC1, stronger effect = lower value
[18] = S. cerevisiae deletion strains, locus YMR263W, strain SAP30, stronger effect = lower value
[19] = S. cerevisiae deletion strains, locus YNL128W, strain TEP1, stronger effect = lower value
[20] = S. cerevisiae deletion strains, locus YNL153C, strain GIM3, stronger effect = lower value
[21] = S. cerevisiae deletion strains, locus YNL298W, strain CLA4 (second series), stronger effect = lower value
[22] = S. cerevisiae deletion strains, locus YNL322C, strain KRE1, stronger effect = lower value
[23] = S. cerevisiae deletion strains, locus YNR030W, strain Alg12, stronger effect = lower value
[24] = S. cerevisiae deletion strains, locus YPL055C, strain LGE1, stronger effect = lower value
[25] = S. cerevisiae deletion strains, locus YPL241C, strain CIN2, stronger effect = lower value
[26] = S. cerevisiae deletion strains, locus YPR135W, strain CTF4, stronger effect = lower value

Measured: normalized growth

O=C1c2ccccc2C(=O)N1CNc1cccc(Cl)c1
inactive: [1] 0.983 | [2] 1 | [3] 0.972 | [4] 0.931 | [5] 0.986 | [6] 0.963 | [7] 0.959 | [8] 1 | [9] 1.01 | [10] 0.943 | [11] 0.951 | S. cerevisiae deletion strains, locus YKL190W, strain CNB1, stronger effect = lower value 1.02 | [12] 1.01 | [13] 1 | [14] 0.96 | [15] 0.98 | [16] 0.96 | [17] 1 | [18] 0.984 | [19] 1 | [20] 0.94 | [21] 0.943 | [22] 1.01 | [23] 0.95 | S. cerevisiae deletion strains, locus YOL006C, strain TOP1, stronger effect = lower value 0.993 | [24] 0.978 | [25] 0.971 | [26] 0.894 | S. cerevisiae strains, strain wild type, stronger effect = lower value 1.01

O=C(CNc1cccc(Cl)c1)c1ccc(Cl)cc1
inactive: [1] 0.971 | [2] 0.933 | S. cerevisiae deletion strains, locus YCL061C, strain MRC1, stronger effect = lower value 0.975 | [3] 0.952 | S. cerevisiae deletion strains, locus YDL134C, strain PPH21, stronger effect = lower value 0.948 | [4] 0.89 | [5] 0.954 | [6] 0.945 | [7] 0.766 | [8] 0.923 | [10] 0.98 | [11] 0.936 | [12] 0.954 | [13] 0.953 | [14] 0.801 | [15] 0.898 | [16] 0.938 | [17] 0.964 | [18] 0.908 | S. cerevisiae deletion strains, locus YMR307W, strain GAS1, stronger effect = lower value 0.862 | [19] 0.973 | [20] 0.97 | [21] 0.937 | [22] 0.951 | [23] 0.89 | [24] 0.832 | [25] 0.899 | [26] 0.824
active: S. cerevisiae deletion strains, locus YGR229C, strain SMI1, stronger effect = lower value 0.935 | [9] 0.933

Cc1cc(C)c2cc(C(=O)NCCNc3ccc(C(F)(F)F)cn3)[nH]c2c1
inactive: S. cerevisiae deletion strains, locus YAR019C, strain CDC15, stronger effect = lower value 0.983 | S. cerevisiae deletion strains, locus YBL105C, strain PKC1, stronger effect = lower value 0.971 | S. cerevisiae deletion strains, locus YBR135W, strain CKS1, stronger effect = lower value 0.983 | S. cerevisiae deletion strains, locus YBR136W, strain MEC1, stronger effect = lower value 0.981 | S. cerevisiae deletion strains, locus YBR160W, strain CDC28, stronger effect = lower value 0.97 | S. cerevisiae deletion strains, locus YDL017W, strain CDC7, stronger effect = lower value 0.98 | S. cerevisiae deletion strains, locus YDL028C, strain MPS1, stronger effect = lower value 0.98 | [3] 0.936 | S. cerevisiae deletion strains, locus YDL108W, strain KIN28, stronger effect = lower value 0.972 | S. cerevisiae deletion strains, locus YDL132W, strain cdc53, stronger effect = lower value 0.992 | S. cerevisiae deletion strains, locus YDR052C, strain DBF4, stronger effect = lower value 0.983 | S. cerevisiae deletion strains, locus YDR054C, strain cdc34, stronger effect = lower value 0.968 | S. cerevisiae deletion strains, locus YDR226W, strain ADK1, stronger effect = lower value 0.983 | S. cerevisiae deletion strains, locus YFL009W, strain cdc4, stronger effect = lower value 0.991 | S. cerevisiae deletion strains, locus YFL029C, strain CAK1, stronger effect = lower value 0.985 | S. cerevisiae deletion strains, locus YFR003C, strain YPI1, stronger effect = lower value 0.976 | S. cerevisiae deletion strains, locus YFR028C, strain CDC14, stronger effect = lower value 0.976 | S. cerevisiae deletion strains, locus YIL147C, strain SLN1, stronger effect = lower value 0.984 | S. cerevisiae deletion strains, locus YJL128C, strain PBS2, stronger effect = lower value 0.961 | S. cerevisiae deletion strains, locus YJR016C, strain ILV3, stronger effect = lower value 0.985 | S. cerevisiae deletion strains, locus YKL193C, strain SDS22, stronger effect = lower value 0.989 | S. cerevisiae deletion strains, locus YMR001C, strain CDC5, stronger effect = lower value 0.986 | S. cerevisiae deletion strains, locus YMR277W, strain FCP1, stronger effect = lower value 0.992 | S. cerevisiae deletion strains, locus YNL006W, strain LST8, stronger effect = lower value 0.986 | S. cerevisiae deletion strains, locus YNL161W, strain CBK1, stronger effect = lower value 0.986 | S. cerevisiae deletion strains, locus YNL207W, strain RIO2, stronger effect = lower value 0.955 | S. cerevisiae deletion strains, locus YNL222W, strain SSU72, stronger effect = lower value 0.974 | S. cerevisiae deletion strains, locus YNL307C, strain MCK1 (second series), stronger effect = lower value 0.644 | S. cerevisiae deletion strains, locus YOL078W, strain AVO1, stronger effect = lower value 0.985 | S. cerevisiae deletion strains, locus YOR329C, strain SCD5, stronger effect = lower value 0.984 | S. cerevisiae deletion strains, locus YPL209C, strain IPL1, stronger effect = lower value 0.976 | S. cerevisiae deletion strains, locus YPR025C, strain CCL1, stronger effect = lower value 0.98 | S. cerevisiae deletion strains, locus YPR106W, strain ISR1, stronger effect = lower value 1 | S. cerevisiae deletion strains, locus YPR111W, strain DBF20, stronger effect = lower value 0.944 | S. cerevisiae deletion strains, strain NNK1, stronger effect = lower value 0.94 | S. cerevisiae deletion strains, strain TSCII, stronger effect = lower value 0.985
active: S. cerevisiae deletion strains, locus YDL214C, strain PRR2, stronger effect = lower value 0.468 | S. cerevisiae deletion strains, locus YDR477W, strain SNF1, stronger effect = lower value 0.457 | S. cerevisiae deletion strains, locus YER123W, strain YCK3, stronger effect = lower value 0.381 | S. cerevisiae deletion strains, locus YER133W, strain GLC7, stronger effect = lower value 0.487 | S. cerevisiae deletion strains, locus YFR019W, strain FAB1, stronger effect = lower value 0.322 | S. cerevisiae deletion strains, locus YGR040W, strain KSS1, stronger effect = lower value 0.501 | S. cerevisiae deletion strains, locus YGR052W, strain FMP48, stronger effect = lower value 0.249 | S. cerevisiae deletion strains, locus YGR092W, strain DBF2, stronger effect = lower value 0.225 | [7] 0.0941 | S. cerevisiae deletion strains, locus YHR079C, strain IRE1, stronger effect = lower value 0.11 | S. cerevisiae deletion strains, locus YHR082C, strain KSP1, stronger effect = lower value 0.125 | S. cerevisiae deletion strains, locus YHR205W, strain SCH9, stronger effect = lower value 0.457 | S. cerevisiae deletion strains, locus YJL095W, strain BCK1, stronger effect = lower value 0.102 | S. cerevisiae deletion strains, locus YJL157C, strain FAR1, stronger effect = lower value 0.501 | S. cerevisiae deletion strains, locus YJR066W, strain TOR1 (second series), stronger effect = lower value 0.212 | S. cerevisiae deletion strains, locus YJR066W, strain TOR1, stronger effect = lower value 0.121 | S. cerevisiae deletion strains, locus YKL048C, strain ELM1, stronger effect = lower value 0.511 | S. cerevisiae deletion strains, locus YKL067W, strain YNK1, stronger effect = lower value 0.567 | S. cerevisiae deletion strains, locus YKL203C, strain TOR2, stronger effect = lower value 0.233 | S. cerevisiae deletion strains, locus YLR113W, strain HOG1, stronger effect = lower value 0.137 | S. cerevisiae deletion strains, locus YLR133W, strain CKI1, stronger effect = lower value 0.446 | S. cerevisiae deletion strains, locus YLR403W, strain SFP1, stronger effect = lower value 0.557 | S. cerevisiae deletion strains, locus YML070W, strain DAK1, stronger effect = lower value 0.365 | S. cerevisiae deletion strains, locus YMR205C, strain PFK2 (second series), stronger effect = lower value 0.551 | S. cerevisiae deletion strains, locus YNL020C, strain ARK1, stronger effect = lower value 0.415 | S. cerevisiae deletion strains, locus YNL183C, strain NPR1, stronger effect = lower value 0.169 | S. cerevisiae deletion strains, locus YOL136C, strain PFK27, stronger effect = lower value 0.398 | S. cerevisiae deletion strains, locus YOR061W, strain CKA2, stronger effect = lower value 0.59 | S. cerevisiae deletion strains, locus YOR119C, strain RIO1, stronger effect = lower value 0.341 | S. cerevisiae deletion strains, locus YOR231W, strain MKK1, stronger effect = lower value 0.129 | S. cerevisiae deletion strains, locus YPL031C, strain PHO85, stronger effect = lower value 0.276 | S. cerevisiae deletion strains, locus YPL153C, strain RAD53, stronger effect = lower value 0.184 | S. cerevisiae deletion strains, locus YPL204W, strain HRR25, stronger effect = lower value 0.268 | S. cerevisiae deletion strains, locus YPL256C, strain CLN2, stronger effect = lower value 0.137
